Laboratory results taken from PubChem BioAssay AID1066 (SRMLSC, 2008).
In all, about 190,000 compounds went through this assay and about 790 (0.42%) were called active. The sample holds actives, similar compounds and a random draw of the others, so the mix is not that of the screen. A number with no mark means an inactive call.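 How the source made its calls: active means inhibition above a set limit, the median over all tested compounds plus 3 SD (cut at about 9.5% in these data); inconclusive means no clear call, values can overlap the other calls; inactive means the rest.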

tested on: HMG-CoA reductase (Enterococcus faecalis, mvaE); test: class II HMG-CoA reductase enzyme inhibition – biochemical, Enterococcus faecalis, primary screen (AID 1066);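 further: enzyme runs in reverse so mevalonate oxidation gives rising NADPH absorbance; 0% = complete reaction with DMSO and 100% = background rate lacking mevalonate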; details: purified E. faecalis HMGR, NADPH absorbance 340 nm kinetic; at 10 µM; active compounds read high

Row | Structure (SMILES) | inhibition
1 | CN(C)CCCN=Cc1c(O)n(Cc2ccco2)c(=O)[nH]c1=O | 6.16%
2 | CN(C)c1nc(N(C)C)nc(N(C#N)CCCl)n1 | -6.92%
3 | COc1ccc(CCn2c(O)c(C=NCCCn3ccnc3)c(=O)[nH]c2=O)cc1OC | 13.7% (active)
4 | COc1ccc(CCn2c(O)c(C=NC3CC3)c(=O)[nH]c2=O)cc1OC | -3.24%
5 | O=C(O)CCn1cc(C=C2C(=O)NC(=S)NC2=O)c(-c2cccc(Br)c2)n1 | 1.54%
